# Measurements: publication PMC9574860, “Chemical Toolkit for PARK7: Potent, Selective, and High-Throughput” (Journal of Medicinal Chemistry, 2022)
# About 400 (5.1%) of roughly 7,900 compounds showed an effect of 50% or more. This is one part of a sample in which strong results are shown more often than they occur.
# Molecular target: Parkinson's disease protein 7 (PARK7/DJ1) (human, UniProt Q99497)
# Assay: primary screen, percent inhibition; read as competition with a fluorescent probe by fluorescence polarization; higher = more effect of the substance
# Details: 100 µM
# Method in brief: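 Covalent fragments at 100 μM final were incubated 2 h with 0.2 μM PARK7, then 20 nM probe JYQ-107 added for a further 2 h. Fluorescence polarization read at 480/520 nm; relative FP loss versus reference controls gave remaining enzyme activity.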
# Parkinson's disease protein 7 (PARK7/DJ1), sequence (Q99497 whole entry, looked up): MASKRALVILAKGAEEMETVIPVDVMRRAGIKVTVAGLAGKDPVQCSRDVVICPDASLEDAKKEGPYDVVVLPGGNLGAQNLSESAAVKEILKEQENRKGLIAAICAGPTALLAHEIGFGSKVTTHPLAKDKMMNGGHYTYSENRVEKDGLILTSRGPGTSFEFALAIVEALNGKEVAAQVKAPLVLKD
row,SMILES,Inhibition %
1,O=C(NCC(F)(F)F)n1ccnc1,6.27%
2,CN(CC12CC3CC(CC(C3)C1)C2)C(=O)CCl,9.71%
3,Cc1cc(C)nc(S)n1,17.2%
4,CCc1nc(C)cn1S(=O)(=O)c1cc(Cl)ccc1OC,5.69%
5,CC(c1ccccc1)C1CO1 (stereo not shown),-0.54%
6,CS(=O)(=O)Nc1ccc(B(O)O)cc1,9.91%
7,CCN1CCN(c2oc(-c3ccco3)nc2C#N)CC1,9.73%
8,CS(=O)(=O)N1CCCc2cc(C(=O)CCl)ccc21,76.4%
9,C=C(C)Cn1c(C#N)nc(C)c1C,2.82%
10,COc1cc(C=C(C#N)C(=O)NC(C)C)cc(Cl)c1O,-0.272%
11,Cc1ccc(C(C)NC(=O)Cn2cnc(C#N)n2)cc1C (stereo not shown),3.5%
12,COc1cc2c(B3OC(C)(C)C(C)(C)O3)cn(C)c2cn1,6.59%
13,CSc1ccc(CN(C)C(=O)CCl)cc1,14.4%
14,CN(C)c1ccc(NS(=O)(=O)C=Cc2ccccc2)cn1,69.9%
15,C=CC(=O)N1CCCCC1CS(C)(=O)=O (stereo not shown),5.69%
16,O=C(CCl)Nc1ccccc1S(=O)(=O)C(F)F,6.1%
17,Cc1cc(C=C(C#N)C(N)=O)c(C)n1C1CC1,2.13%
18,C=CC(=O)NCc1cccc(C(=O)NC(C)(C)C)c1,9.53%
19,C=CC(=O)Nc1ccc2c(c1)OCCCO2,3.17%
20,CN(CC(=O)Nc1ncc(S(=O)(=O)F)s1)S(C)(=O)=O,9.17%
21,COC1CCN(c2nc(C#N)c(Cl)s2)CC1,7.16%
22,O=C(CCl)COc1ccc(Cl)cc1,97.8%
23,CC(=O)Nc1c(C)cc(C)c(C(=O)CCl)c1C,14%
24,Cl.O=C(CCl)N1CCN(Cc2cccs2)CC1,3.64%
25,O=C(Nc1ccccc1)C1CCN(C(=O)CCl)CC1,12.6%
26,O=S(=O)(F)c1ccc(Cl)c(S(=O)(=O)F)c1,-3.28%

row,SMILES,Inhibition %
1,Cc1cnc(=S)[nH]c1,8.44%
2,CN(Cc1cnn(C)c1)C(=O)CCl.Cl,20.6%
3,O=C(CCl)NC1CCN(C(=O)CCc2ccccc2)CC1,11.9%
4,O=C(CCl)NCc1ccc(OC(F)(F)F)cc1,5.21%
5,Cc1cc2[nH]ncc2cc1S(=O)(=O)F,97.4%
6,C=CC(=O)Nc1ccc(Br)cc1,6.59%
7,O=C1SCCN1CN1CCC(c2ccccc2)CC1,11.7%
8,O=C(C=Cc1nccs1)N1CCc2ccccc21,14.3%
9,COCCn1c(C)cc(C(=O)CCl)c1C,49.1%
10,C=CC(=O)N1CC(OC)Cc2ccccc21 (stereo not shown),13.5%
11,N#Cc1ccnc(Cl)n1,3.95%
12,C=CC(=O)N1CCC(CCF)CC1,5.32%
13,O=C(CCl)Nc1ccc(N2CCCC2=O)cc1,9.28%
14,C=CC(=O)Nc1ccc2c(c1)CCCC(=O)N2,4.19%
15,Cc1ccc(Cl)c(OCC2CO2)c1 (stereo not shown),7.81%
16,C=CC(=O)N1CCCC(C(=O)Nc2nc(C)cs2)C1 (stereo not shown),5.32%
17,C=CC(=O)Nc1ccc2nc(C3CC3)oc2c1,11.6%
18,O=C(CCl)Nc1cccc(S(=O)(=O)N2CCOCC2)c1,8.1%
19,Fc1ccccc1OCC1CO1 (stereo not shown),54.7%
20,N#Cc1cccc(N2CC(O)CC2c2ccccc2)n1 (stereo not shown),96.9%
21,Cc1nc2ccccc2nc1SC1CCOC1=O (stereo not shown),70.3%
22,O=C1CCCc2cc(C(=O)CCl)ccc2N1,86.5%
23,CN(Cc1ccc2c(c1)OCCO2)C(=O)CCl,91.9%
24,C=CC(=O)NCc1cc2n(n1)CCC2,10.7%
25,O=C(CCl)NCCc1ccc(Cl)cc1,41.2%
26,Cn1cc(NS(=O)(=O)C=Cc2ccccc2Cl)cn1,28.6%

row,SMILES,Inhibition %
1,CN(C)C=CC(=O)c1cc2ccccc2o1,0.589%
2,C=CS(=O)(=O)c1ccc(C#N)cn1,1.18%
3,CC(=O)c1ccccc1NC(=O)CCl,19%
4,COCC1(C(=O)Nc2cccc(S(=O)(=O)F)c2)CCCC1,94.3%
5,O=C(C=Cc1ccccc1)c1ccc(S(=O)(=O)F)cc1,10.9%
6,CCC(CSC)Nc1ccc(C#N)nc1 (stereo not shown),11.4%
7,COCC(C)NS(=O)(=O)C=Cc1ccc(Cl)cc1 (stereo not shown),13.7%
8,CC(=O)N1CCN(C(=O)C=Cc2c(C)nn(C)c2Cl)CC1,8.55%
9,O=C(CCl)Nc1ccc(I)cc1,93.2%
10,Cc1ccc(S(=O)(=O)F)cc1C(=O)O,87.9%
11,CC1(C)OB(c2cccc(-n3ccnn3)c2)OC1(C)C,6.79%
12,OB(O)C1=CCN(Cc2ccnn2-c2ccncc2)CC1,61.3%
13,CC1CN(C(=O)CN2CCSC2=O)C(C)CO1 (stereo not shown),4.59%
14,Nc1ccc(S(=O)(=O)F)c(F)c1,12.3%
15,Cc1cc(C(=O)CCl)c(C)n1-c1ccc(F)cn1,5.68%
16,C=CC(=O)N1CCN(CC(C)C)C(=O)C1,0.18%
17,N#CC(=Cc1ccco1)C(=O)Nc1nnc(C(F)F)s1,4.49%
18,N#CCc1ccc(NC(=O)CCl)cc1,88.8%
19,OB(O)C1=CCN(Cc2cc3n(n2)CCC3)CC1,33.1%
20,C=CC(=O)Nc1c(C)nn(CC)c1C,2.74%
21,Cc1ccc(N)cc1S(=O)(=O)F,95.9%
22,Cc1csc(C(C#N)=Cc2cccc3c2OCCCO3)n1,1.3%
23,Cc1cc(C(=O)Cn2cnc(C#N)n2)c(C)n1C,18.2%
24,C=CC(=O)N1CCCN(c2ccccn2)CC1,12.3%
25,O=C(CCl)Nc1ccc(Oc2ccccc2Cl)cc1,93.7%
26,N#CC1(CC2CO2)CCC1 (stereo not shown),3.78%

row,SMILES,Inhibition %
1,Cc1cc(B2OC(C)(C)C(C)(C)O2)cc(N)n1,5.05%
2,O=C(CCl)NCc1cccs1,3.94%
3,C=CC(=O)Nc1cnn(COC)c1,17.1%
4,CN(C)CCc1ccc(B(O)O)cc1.Cl,2.57%
5,O=S(=O)(F)c1ccc(S(=O)(=O)Nc2ncccc2Cl)cc1,32.9%
6,N#Cc1cccc(S(=O)(=O)F)c1,97.3%
7,CCCC(C#N)NS(=O)(=O)c1ccc(S(=O)(=O)F)cc1 (stereo not shown),33.3%
8,O=C(NCCCS(=O)(=O)F)c1cccs1,98.9%
9,O=C(CCl)N(C1CCCC1)C1CCS(=O)(=O)C1 (stereo not shown),7.16%
10,Cl.NCc1cc(=O)[nH]c(S)n1,27.5%
11,COc1ccc(CNC(=O)CCl)cc1OC,6.67%
12,O=C(c1cccs1)N1CCCC(CS(=O)(=O)F)C1 (stereo not shown),90.1%
13,CS(=O)(=O)NC1CCCN(C(=O)C=Cc2cccnc2)C1 (stereo not shown),5.3%
14,C=CC(=O)N1CCN(c2ccc(OC)cn2)CC1,5.59%
15,O=C(c1ccccc1)N1CCCC(S(=O)(=O)F)C1 (stereo not shown),32.4%
16,C=CC(=O)NCc1nnc2n1CCCC2C(F)(F)F (stereo not shown),8.99%
17,O=C(CCl)N1c2ccccc2OCC1c1ccccc1 (stereo not shown),28.9%
18,C=CC(=O)Nc1cnn(C(C)C)c1C1CC1,10.5%
19,O=C(O)CC1OB(O)c2ccccc21 (stereo not shown),0.686%
20,C=CC(=O)NCC1COC(=O)N1 (stereo not shown),13.5%
21,C=CC(=O)N1CC(n2nc(C)nc2C)C1,9.38%
22,CCOc1ccc(S(=O)(=O)n2nc(C)cc2C)cc1C,7.03%
23,C=CC(=O)NC1CC(OC)C12CCC2 (stereo not shown),3.73%
24,NC(=O)CCc1ccc(C(=O)CCl)cc1,82.5%
25,CC1(C)OB(c2ccc(C3CCC(=O)N3)cc2)OC1(C)C (stereo not shown),6.79%
26,O=C(CCl)NC(=O)NCCc1cccs1,11.2%

row,SMILES,Inhibition %
1,N#CC=C1NC(=O)c2ccccc2S1,28.7%
2,Cc1ccc(C=CS(=O)(=O)Nc2ccc(C#N)cn2)cc1,11.1%
3,C=CC(=O)NCC1CCN(c2ccccc2)CC1,3.72%
4,O=C1CCN1c1ccccc1,5.28%
5,O=S(=O)(C=Cc1ccccc1)Nc1ccc(F)cn1,6.27%
6,C#CC(=O)Cc1ccccc1,7.8%
7,C=CC(=O)N(Cc1ccccc1)c1cnn(C)c1,29.9%
8,CC1(C)OB(c2cccc(N)c2)OC1(C)C,12.8%
9,Cc1ccc(CNC(=O)n2ccnc2)cc1,104%
10,O=c1[nH]c(-c2cccc(S(=O)(=O)F)c2)nc2sc3c(c12)CCC3,88.5%
11,Cc1n[nH]c(C)c1CNc1ccc(Cl)c(C#N)n1,1.98%
12,CN(CC(=O)Nc1ccccc1Cl)C(=O)CCl,42.3%
13,Cc1cc(C(=O)Cn2cnc(C#N)n2)c(C)n1C1CC1,17.1%
14,C=CC(=O)NCCc1nc2ccc(F)cc2n1C,3.72%
15,CCC1(c2ccccc2)NC(=O)N(NC(=O)CCl)C1=O (stereo not shown),6.48%
16,O=C(CCl)c1ccc(Cl)cc1,75.6%
17,O=[N+]([O-])c1ccc(C(F)(F)F)c(S(=O)(=O)F)c1,102%
18,C=CC(=O)NCc1ccnc(C)n1,7.47%
19,COc1ccccc1C(=O)Nc1cccc(S(=O)(=O)F)c1,4.59%
20,O=C(CCCl)Nc1ccccc1F,6.72%
21,O=C1OCCC1N1CC=C(c2c[nH]c3ccccc23)CC1 (stereo not shown),4.4%
22,O=C(CCl)Nc1ccc(F)c(F)c1,25.9%
23,CC1(C)OB(c2ccco2)OC1(C)C,7.09%
